Our source for the growth inhibition values is PubChem BioAssay (NCI).

The panel holds about 79,000 compounds, 15% with a hit somewhere; the sample as a whole holds those more often. Values without a mark were called inactive. Calls of active or inactive are those of the source. Cut-off read from the data, not from the text of the source: active = growth inhibition above about 70%; inactive = the rest.

This test can be described thus: NCI Yeast Anticancer Drug Screen. Data for the mlh1 rad18 strain (AID 175). Conditions: S. cerevisiae mlh1 rad18 strain growth inhibition; at 50.0 µM; active compounds read high. A digest of the protocol:
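Vehicle-treated cultures served as the reference for growth inhibition in a yeast strain carrying DNA damage repair alterations exposed to each compound.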
Turning to `COCCN(CCOC)C(=O)Nc1cccc(Cl)c1`, the growth inhibition was 10.2%.
For `OCC(O)COCC#Cc1ccccc1` (stereo not given) the value was 16.2%.
Turning to `CCC1=NS(=O)(=O)c2c(ncn2C)N1`, the growth inhibition is 1.35%.
To `COc1ccccc1C(O)c1ccccc1` (stereo not given) belongs 3.75%; to `O=C(/C=C/c1ccccc1)[c-]1[c-][c-][c-][c-]1.[Fe].[c-]1[c-][c-][cH-][c-]1`, 13.2%; to `COC(=O)c1cc(-c2ccncc2)[nH]c(=O)c1C#N`, -19.9%.
Regarding `COC(=O)C1(CC(=O)c2ccc(Cl)cc2Cl)NC(=S)NC(=O)C1C#N` (stereo not given), the growth inhibition is 18.8%.
For `COC=C(C(=O)OC)C(=O)OC` the value was 3.85%; for `NC(=O)c1cccc(NC=O)c1`, 25.8%.
Take `CCOC(=O)C(C(=O)OCC)C(C)(C)C`: the growth inhibition is -9.2%.
For `COC(=O)C(Cc1nc2ccccc2[nH]c1=O)C(=O)C(=O)Nc1ccc([N+](=O)[O-])cc1[N+](=O)[O-]` (stereo not given) the value was 13.1%; for `O=S(=O)(O)c1cccc(/C(=N\Nc2ccccn2)c2ccccn2)c1`, 45.4%; for `CC(NC(=O)C(Cc1ccccc1)NC(=O)OCc1ccccc1)C(=O)NC1C(CO)OC(n2cnc3c(N)ncnc32)C1O` (stereo not given), 16.5%.
To `CCOC(=O)c1cc2c(nc1N)C(=O)CCCC2` belongs -31.6%; to `CN1CCS(=O)(=O)NC(Cc2ccccc2)C(=O)N2CCCC2C1=O` (stereo not given), -8.5%; to `O=S1(=O)CCC(Br)c2ccccc2C1` (stereo not given), -5.4%.
To `Nc1ccc(S(=O)(=O)c2ccc(Nc3ccnc4cc(Cl)ccc34)cc2)cc1` belongs 12.8%; to `CCN(CC)CCC(=O)N1C/C(=C/c2ccccc2)C(=O)/C(=C\c2ccccc2)C1`, 2.7%.
Turning to `Cc1cc2cc3oc(C)cc3cc2o1`, the growth inhibition is 3.25%.
To `N#CC1=C(Nc2ccccc2)CCC1` belongs -5.4%; to `CCOC(=O)c1ccc(-n2nc3nc(N)[nH]c(=O)c3n2)cc1`, -34.4%.
To `O=C1C2C3C=CC(C2C(=O)N1CCl)C1C2C(=O)N(CCl)C(=O)C2C31` (stereo not given) belongs 18.7%; to `COc1cccc(Oc2c(O)c3ccc(OC)cc3oc2=O)c1`, 8.75%.
To `OCC1=CC(c2ccccc2)(c2ccccc2)c2ccccc21` belongs 95.4% (active); to `Nc1nc2c(c(=O)[nH]1)C(c1ccccc1)C(c1ccccc1)C2` (stereo not given), 0.15%; to `CCCCCC1OC1CC1OC1CCCCCCCC(=O)O` (stereo not given), -13.4%.
Take `CCOP(=O)(OCC)/C(C#N)=C/c1cccc([N+](=O)[O-])c1`: the growth inhibition was 9.25%.
For `OC1C=COC2COC(c3ccccc3)OC12` (stereo not given) the value was 10.2%; for `O=C(O)COc1ccc2ccccc2c1`, 2.1%.
For `COC(=O)C1=C(C(=O)OC)C2CCCOC2=C(C)C1` (stereo not given) the value was 7%.
For `Cc1ccc2ccc(=O)oc2c1` the value was 6.85%.
For `CCOc1ccc(N=Nc2ccc3oc(=O)c(C(=O)Nc4ccc(OC)cc4)cc3c2)cc1`, the growth inhibition is 11.6%.
For `CCCc1cc(=O)oc2c(C=O)c(O)cc(O)c12` the value was 46.5%.
For `CN(C)/C=N/NC(=O)C(O)c1ccccc1` (stereo not given) the value was -19.6%; for `C/C(CC(=O)Nc1cccc([N+](=O)[O-])c1)=N\NC(=O)CC#N`, 2.35%.
For `CC(=O)OC1C(NC(=O)OCc2ccccc2)CC(NC(=O)OCc2ccccc2)C(O)C1O` (stereo not given) the value was 4.9%; for `N#Cc1[nH]c(=S)[nH]c1N`, -40.8%.
Take `CCc1cccc(CC)c1Nc1nc(C)nc2c1cnn2C`: the growth inhibition was 3.95%.
To `O=CNNC(=O)Nc1cccc2ccccc12` belongs -25.5%; to `CC(C)C(Br)CCC1=CCC(Br)(Br)C1` (stereo not given), 90.3% (active).
